The results in this text go back to PubChem BioAssay (NCATS).

The structures appear in SMILES notation. Results filed as inconclusive are left out. Where a call stands in place of a potency, no number is given. Unmarked numbers belong to inactive results. Calls of active or inactive are those of the source. Calls follow the shape of the dose curve; as a rule, active = well fitted inhibition curve with a large enough effect; inconclusive = small, poorly fitted or top-dose-only effect; inactive = no such curve, though single readings can be large or run the other way.
Potency is read from the fitted curve at half-maximal effect.

Sequence of Cytochrome P450 3A7 (Homo sapiens) (P24462 whole entry, looked up): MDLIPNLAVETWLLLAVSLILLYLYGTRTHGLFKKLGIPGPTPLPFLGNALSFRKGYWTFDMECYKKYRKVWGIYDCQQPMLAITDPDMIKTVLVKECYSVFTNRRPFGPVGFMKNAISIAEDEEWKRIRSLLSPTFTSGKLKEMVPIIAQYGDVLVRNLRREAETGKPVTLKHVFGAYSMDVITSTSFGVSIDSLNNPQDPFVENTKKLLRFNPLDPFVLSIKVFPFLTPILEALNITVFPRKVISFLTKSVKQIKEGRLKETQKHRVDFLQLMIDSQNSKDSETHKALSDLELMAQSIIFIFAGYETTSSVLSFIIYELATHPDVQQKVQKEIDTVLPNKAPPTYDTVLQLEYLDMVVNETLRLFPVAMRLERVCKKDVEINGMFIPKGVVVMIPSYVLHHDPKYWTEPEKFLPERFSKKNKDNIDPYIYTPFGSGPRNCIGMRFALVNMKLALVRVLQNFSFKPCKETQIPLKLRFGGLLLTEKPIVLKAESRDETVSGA

In the experiment the target is Cytochrome P450 3A7 (Homo sapiens) (UniProt P24462). Nature of the experiment: Cytochrome P450 family 3 subfamily A member 7 (CYP3A7) small molecule antagonists: luciferase biochemical qHTS assay (AID 1963596). Also: nearly all actives have a fitted effect of over 40% in size. The settings on record: P450-Glo CYP3A7 enzyme luminescence, 1 h; series mostly up to 57.4 µM. In outline:
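Luminescence from luciferin released by CYP3A7 from a proluciferin substrate, read 20 min after detection reagent. Compound and enzyme-substrate mix sat 10 min before NADPH regeneration solution; reaction ran 1 h at room temperature.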
`O=C(CO)[C@@H](O)[C@H](O)[C@@H](O)C(=O)O`: the Potency result was “inactive”.
For `O=C1CSc2ccccc2N1Cc1cccc(C(F)(F)F)c1`, the Potency result is “inactive”.
With `Oc1ccc(C2(c3ccccc3F)CCC(F)(F)CC2)cc1`, the Potency was 5.01 µM (active).
Regarding `Cc1ccc(C(=O)c2cn(CC(=O)Nc3ccc4c(c3)OCCO4)c3nc(C)ccc3c2=O)cc1`, the Potency entry is “inactive”.
As to `N#Cc1c[nH]c2c(C(=O)N3CCN(CCc4ccc(F)cc4)CC3)cccc12`, the Potency entry is “inactive”.
As to `C=Cc1ccccc1`, the Potency result is “inactive”.
The same measure, in the same setting: next, `Nc1nccs1`: “inactive”; `CC(CCC(=O)O)C1CC[C@H]2C3[C@H](O)C[C@@H]4C[C@H](O)CCC4(C)[C@H]3C[C@H](O)C12C` (stereo not given in full): “inactive”.
With `CCOc1ccc(NC(=S)N2CCC(C(O)(c3ccccc3)c3ccccc3)CC2)cc1`, the Potency result was “inactive”.
On to `CN(C)CC1CCOC1(c1ccccc1)c1ccccc1` (stereo not given), for which the Potency result was “inactive”.
For `c1ccc2ccccc2c1`, the Potency entry was “inactive”.
Consider `COc1ccc(-n2[nH]c3c(cnc4ccccc43)c2=O)cc1`, for which the Potency result is “inactive”.
As for `CN1CCN(c2cc3c(cc2F)c(=O)c(C(=O)O)cn3-c2ccc(F)cc2)CC1`, the Potency result is “inactive”.
Still for that read-out and setting: next, `C[C@@H](Nc1cc(NS(=O)(=O)N2CCC2)nc(SCc2cccc(F)c2F)n1)[C@@H](O)CO`: “inactive”; `N[C@@H]1CCCCN(c2c(F)cc3c(=O)c(C(=O)O)cn(C4CC4)c3c2Cl)C1`: “inactive”; `COC(=O)[C@H](Cc1cccc(C(=N)N)c1)[C@@H](C)NC(=O)c1ccc(-c2cc[n+]([O-])cc2)cc1`: “inactive”.
On the same count and under the same terms, in the case of `CC1(C)Oc2ncnc(N)c2N=C1c1ccc(C23CCC(CC(=O)O)(CC2)CC3)cc1` it was “inactive”; in that of `COC(=O)c1ccccc1O`, “inactive”.
In the case of `C=CCNCCCCCC[N+](C)(C)C`, the Potency result is “inactive”.
Same read-out and setting: in the case of `CC1(C#N)CCN(c2c(C(=O)N3CCC(C(=O)C4CC4)CC3)cnc3ccc(F)cc23)CC1` it was “inactive”.
Take `NC(Cc1ccc(O)c(O)c1)C(=O)O` (stereo not given): the Potency result was “inactive”.
Turning to `CO/N=C(\C(=O)N[C@@H]1C(=O)N2C(C(=O)O)=C(COC(C)=O)CS[C@H]12)c1csc(N)n1`, the Potency result is “inactive”.
Still for that read-out and setting: in the case of `CC(=O)Nc1ccc(C)cc1-c1nc2ccccc2n(CC(=O)Nc2cc(Cl)ccc2C)c1=O` it was “inactive”; in that of `C=C(C)[C@H]1CC=C(C)CC1`, “inactive”.
`COc1cc(F)c(C(C)C)cc1-c1ccc(C(F)(F)F)cc1CN1C(=O)OC(c2cc(C(F)(F)F)cc(C(F)(F)F)c2)C1C` (stereo not given): the Potency result is “inactive”.
`Cc1cc(OCCCS(C)(=O)=O)cc(C)c1-c1cccc(COc2ccc3c(c2)OCC3CC(=O)O)c1` (stereo not given): the Potency entry is “inactive”.
Turning to `O=C(OC(C(F)(F)F)C(F)(F)F)N1CCN(Cc2cccc(Oc3ccccc3)c2)CC1`, the Potency entry is “inactive”.
Take `FCOC(C(F)(F)F)C(F)(F)F`: the Potency result is “inactive”.
For `NC(=O)c1ncn(C2OC(CO)C(O)C2O)n1` (stereo not given), the Potency result is “inactive”.
As for `CCC(=C(c1ccc(OCCN2CCCC2)cc1)c1ccc(OCCN2CCCC2)cc1)c1ccccc1`, the activity change, negative = inhibition was 0% [at 11.5 µM].
As to `O=C(Nc1cccc(Cl)c1)Nc1ccccc1OCc1cc(=O)n2ccccc2n1`, the Potency entry was “inactive”.
On the same count and under the same terms, next, `CC12CCC(C[N+](C)(CCC[N+](C)(C)C)C1)C2(C)C` (stereo not given): “inactive”; `COc1ccc(C(=O)NC(c2ccc(Cl)cc2)c2cc(Cl)c3cccnc3c2O)cc1` (stereo not given): “inactive”; `Nc1ncnc2c1c(-c1ccc(Cl)cc1)nn2-c1cccc(-c2cnnn2Cc2cccc(-c3ccccc3)c2)c1`: “inactive”.
Same read-out and setting: in the case of `CCCN(CCc1cccs1)[C@H]1CCc2c(O)cccc2C1` it was “inactive”.
Still for that read-out and setting: in the case of `NCC1OC(OC2C(N)CC(N)C(OC3OC(CO)C(O)C(N)C3O)C2O)C(N)CC1O` (stereo not given) it was “inactive”.
Take `CC1CCCCC1N(Cc1ccccc1)[S+](=O)([O-])c1ccc([S+](=O)([O-])N(C)C)cc1` (stereo not given): the Potency result is “inactive”.
On to `COc1ccc(OC)c(-c2ccc(NC(=O)c3ccncc3F)cc2)c1`, for which the Potency result was “inactive”.
Turning to `CCCCc1c(-c2ccc(OC)cc2)[nH]c2nccnc12`, the Potency result was “inactive”.
Still for that read-out and setting: next, `Cc1ccc(Cn2c(SCc3ccc(C(=O)N4CCCCCC4)cc3)nc3ccncc32)cc1`: “inactive”.
